AHR activator: human AHR activation; activation, % at 5 µM; AHR-responsive luciferase reporter cells, luminescence; AID 2796; 320,000 compounds, 2.5% hits; P35869; in the data active means activation above about 47%
Target sequence (P35869 whole entry, looked up): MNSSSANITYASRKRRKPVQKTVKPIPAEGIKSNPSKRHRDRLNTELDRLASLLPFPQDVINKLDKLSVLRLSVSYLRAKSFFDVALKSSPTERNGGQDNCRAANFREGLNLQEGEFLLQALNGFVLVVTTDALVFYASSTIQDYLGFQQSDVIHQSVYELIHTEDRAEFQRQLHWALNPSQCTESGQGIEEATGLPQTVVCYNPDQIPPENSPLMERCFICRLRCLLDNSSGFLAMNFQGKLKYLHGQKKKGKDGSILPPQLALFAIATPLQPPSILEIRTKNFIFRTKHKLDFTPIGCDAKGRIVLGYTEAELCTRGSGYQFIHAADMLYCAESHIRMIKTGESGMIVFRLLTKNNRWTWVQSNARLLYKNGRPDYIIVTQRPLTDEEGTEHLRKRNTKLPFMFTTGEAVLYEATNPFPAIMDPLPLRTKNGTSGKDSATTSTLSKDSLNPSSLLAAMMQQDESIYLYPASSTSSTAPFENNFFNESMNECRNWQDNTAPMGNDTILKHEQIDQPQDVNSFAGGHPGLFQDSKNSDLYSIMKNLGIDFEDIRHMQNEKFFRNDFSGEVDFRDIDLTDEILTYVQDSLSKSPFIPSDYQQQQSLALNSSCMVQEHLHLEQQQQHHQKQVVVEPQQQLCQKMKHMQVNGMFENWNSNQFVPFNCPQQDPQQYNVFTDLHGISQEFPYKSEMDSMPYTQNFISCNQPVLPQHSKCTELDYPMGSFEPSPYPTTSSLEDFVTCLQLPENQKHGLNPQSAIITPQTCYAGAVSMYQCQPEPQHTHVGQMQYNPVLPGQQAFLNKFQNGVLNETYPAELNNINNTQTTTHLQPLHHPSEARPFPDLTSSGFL
ADAM17 inh: inhibits human ADAM17 | P78536 | recombinant ADAM17, EDANS/DABCYL FRET peptide cleavage | inhibition, % at 6.95 µM | 370,000 compounds, 0.83% hits | AID 720648;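 active means inhibition above the mean of compounds lying between control limits plus 3 SD, set per campaign, cut at about 8.5% in these data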
NR3A LBD binder: modulators (binders) of human NR3A ligand-binding domain | NR3A LBD differential scanning fluorimetry, Tm shift; 0% = protein alone, 100% = glycine-bound protein | Tm shift relative to glycine control, % at 25 µM | 340,000 compounds, 2.5% hits | AID 1259313;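 active means melting temperature shift of at least 10% of the positive control shift, at one fixed dose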
proKLK7 act: activates the human kallikrein-7 zymogen; P49862; purified proKLK7, EDANS-DABCYL substrate fluorescence; 100% is mature enzyme control, 0% vehicle; activation, % at 7 µM; 370,000 compounds, 0.9% hits; AID 652039;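 active means activation above the mean of all tested compounds plus 3 SD, computed per campaign excluding outliers beyond control limits, cut at about 13% in these data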
rCAG RNA binder: r(CAG) repeat RNA binding. TO-PRO-1 dye displacement fluorescence. inhibition, % at 3 µM. 370,000 compounds, 1.3% hits. AID 651821;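 active means inhibition above the plate cutoff, the mean of all test compounds on that plate plus 3 SD, cut at about 35% in these data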;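 further: higher means more dye released from RNA so lower well fluorescence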
ADAM10 inh: ADAM10 inhibition, QFRET primary screen; 370,000 compounds, 0.62% hits; recombinant ADAM10, EDANS/DABCYL FRET peptide cleavage, 3 h; inhibition, % at 7 µM;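 active means inhibition above a per-campaign cutoff equal to the mean of compounds falling between control-based bounds plus 3 SD, cut at about 20% in these data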
Large screens that a line does not name were inactive. This is a sample that favours compounds with a hit; in the whole collection about 7% have one here.

O=C(/C=C/c1ccc(Cl)c([N+](=O)[O-])c1)Nc1ccc(N2CCCC2)c(Cl)c1	NR3A LBD binder 17
N=c1oc2ccccc2cc1-c1nc(-c2ccccc2)cs1	AHR activator 59
O=C1COc2ccc(S(=O)(=O)N3CCN(c4ccccc4F)CC3)cc2N1	NR3A LBD binder 12
Nc1ccc2oc(-c3ccccc3Cl)nc2c1	none
O=C(O)c1ccc(CSc2nc3ccc(N4C(=O)C5C6C=CC(C6)C5C4=O)cc3s2)cc1 (stereo not given)	none
Cc1ccc(-c2nc3ccccc3s2)cc1NC(=S)NC(=O)/C=C/c1ccco1	none
Cc1c(/C=N/Nc2nc3ccccc3[nH]2)c2ccccc2n1C	AHR activator 108
CCOC(=O)c1nnc(-c2ccc(C)cc2)nc1Sc1ccc(Cl)cc1	none
Cc1cc(NC(=O)c2cc(-c3ccc(C)c(C)c3)nc3ccccc23)no1	AHR activator 58
Cc1occc1-c1nnc(SCC(=O)Nc2ccccn2)n1-c1ccccc1	none (no result: AHR activator, NR3A LBD binder)
COc1ccc(C)cc1NCc1cc(=O)oc2cc(-c3ccccc3)c(O)cc12	AHR activator 49, NR3A LBD binder 20
Cc1occc1C(=O)Nc1ccc(OCc2ccccc2)cc1	NR3A LBD binder 26
COc1ccc(NC(=O)CSc2nc(O)cc(=O)n2-c2ccccc2OC)cc1	none (no result: ADAM17 inh, proKLK7 act, rCAG RNA binder, ADAM10 inh)
COc1cc(S(=O)(=O)Nc2ccc(C)cc2)ccc1N=Cc1c(C)[nH]n(-c2ccccc2)c1=O	NR3A LBD binder 26
COc1ccc(-c2nnc(OCc3ccccc3)c3ccccc23)cc1	AHR activator 55.7, NR3A LBD binder 16.4
CCN(CC)C(=O)CC[C@H]1CC[C@]2(CCCN(CC3CC3)C2)O1	none (no result: AHR activator, NR3A LBD binder)
C=CCNc1nc(N)c(C(=O)Nc2cc(C)on2)s1	none (no result: NR3A LBD binder)
CSc1cccc(NC(=O)/C=C/c2ccco2)c1	none
COc1ccccc1C(=O)NCC(=O)N1CCN(S(=O)(=O)c2ccc3c(c2)OCCO3)CC1	NR3A LBD binder 13
C=CCN1C(=O)/C(=C2/Sc3ccccc3N2CCCS(=O)(=O)O)SC1=S	rCAG RNA binder 85
COc1ccc(OC)c(C(=O)Nc2c(O)ccc3ccccc23)c1	none
O=C(NCc1ccccn1)c1cc(-c2ccc(-c3ccccc3)cc2)nc2ccccc12	AHR activator 66
Cc1c(Cl)c([N+](=O)[O-])nn1Cc1ccc(C(=O)N/N=C\c2cccc(Br)c2)o1	AHR activator 55.4
O=C(Nc1cccc(Cl)c1Cl)c1ccc(-c2ccccc2)cc1	AHR activator 65
CCCOc1ccc(C(=O)NC(=S)N2CCN(c3cc4c(cc3F)c(=O)c(C(=O)O)cn4CC)CC2)cc1	none
N#Cc1c(C(F)(F)F)cc(-c2ccccc2)nc1SCC(=O)Nc1sc2c(c1C#N)CCC2	NR3A LBD binder 10
O=C(COC(=O)C12CC3CC(CC(C3)C1)C2)NCc1ccccc1	none
O=C(NN=Cc1ccc2c(c1)OCO2)NN=Cc1ccc2c(c1)OCO2	NR3A LBD binder 26 (no result: AHR activator)
O=C(N/N=C/c1cc2c(c([N+](=O)[O-])c1)OCO2)c1ccncc1	AHR activator 61
CCC(C(=O)NNC(=O)c1cnccn1)c1ccccc1 (stereo not given)	none
O=C(O)CSCC(=O)Nc1ccc(-c2nc3ccccc3s2)cc1	rCAG RNA binder 39
O=C(Nc1cc(Sc2ccccn2)cc([N+](=O)[O-])c1)c1ccc(Cl)cc1	none
CN(CC(=O)Nc1ccc(OC(F)(F)F)cc1)C(=O)Cc1cccs1	none
Cc1ccc(/C=N/NC(=O)c2csc(C)c2)o1	none
Fc1cccc(NC(=S)NCc2ccc(Cl)cc2)c1	none
COc1cc([N+](=O)[O-])ccc1NC(=O)Nc1cccnc1	none
O=C1Nc2ccccc2SC1=Cc1ccccc1	none (no result: AHR activator, NR3A LBD binder)
CCCNCc1cc(Br)ccc1OCC(=O)NCCc1ccccc1	none
O=C(COC(=O)CCN1C(=O)/C(=C\C=C\c2ccccc2)SC1=S)Nc1ccc(Br)cc1	NR3A LBD binder 10
O=C(CSc1nnc(NC(=O)C2CC2)s1)Nc1ccc(F)cc1	NR3A LBD binder 14
CCOC(=O)C1CCN(C(=O)Cn2ncc3c([nH]c4ccccc43)c2=O)CC1	NR3A LBD binder 13.4
CCOC(=O)C1=C(C(=O)OCC)C2N(Cc3ccc(C#N)cc3)c3ccccc3[C@@]23C[C@@H](C(=O)OC)N(S(=O)(=O)c2cccs2)C3=N1 (stereo not given in full)	none (no result: AHR activator, NR3A LBD binder)
C[C@@H]1CN([C@@H](C)CO)C(=O)CCCn2cc(nn2)CO[C@H]1CN(C)C(=O)Nc1ccc(F)cc1	none (no result: AHR activator, NR3A LBD binder)
CC(C)c1c(C(=O)N/N=C/c2ccc(OCc3ccc(F)cc3)cc2)nnn1-c1nonc1N	NR3A LBD binder 29
CNC(=S)N/N=C/c1c(C(=O)OC)cnn1-c1ccc(Cl)cc1	none (no result: AHR activator, NR3A LBD binder, proKLK7 act, rCAG RNA binder)
CCCn1c(N)c(N(CCOC)C(=O)c2ccc(-c3ccc(Cl)cc3)o2)c(=O)[nH]c1=O	none
O=[N+]([O-])c1cccc(NNS(=O)(=O)c2ccccc2F)c1	none
COc1ccc(C(C)=O)cc1COC(=O)CSCC(=O)Nc1ccc(C)cc1	none
Cc1ccc(-c2cc(C(=O)Nc3ccc(S(=O)(=O)Nc4nc(C)cc(C)n4)cc3)c3ccccc3n2)cc1	none
Cc1cccn2c(=O)c(C=O)c(N3CCN(c4ccc(F)cc4)CC3)nc12	AHR activator 64
COC(=O)[C@]12CCCCC=C1N(Cc1ccc(Cl)cc1Cl)C(=O)[C@H](CC(=O)N1CCC(c3ccccc3)CC1)C2	none (no result: AHR activator, NR3A LBD binder)
Brc1ccccc1/C=N/Nc1ccccn1	none
Cc1onc(-c2ccccc2Cl)c1C(=O)Nc1ccccc1	none
CC(C)(C)C(=O)NCCN1CCN(C(=O)C(C)(C)C)CC1	NR3A LBD binder 673.0
N/C(=N\OC(=O)c1ccc(F)cc1)c1ccc(Br)cc1	AHR activator 52.2
CCOc1ccccc1NC(=O)/C=C/c1ccccc1[N+](=O)[O-]	AHR activator 62.8
COc1ccc2c(c1)[C@@]1(NCCc3c1[nH]c1ccc(OC)cc31)C(=O)N2	none (no result: AHR activator, NR3A LBD binder)
COc1ccc(-c2csc3ncnc(N4CCN(S(=O)(=O)c5ccc(Cl)s5)CC4)c23)cc1	NR3A LBD binder 11
CN(C)c1ccc(/C=N/NC(=O)c2ccc(NC(=O)c3ccccc3)cc2)cc1	NR3A LBD binder 19
O=C(/C=C\c1ccccc1[N+](=O)[O-])Nc1ccccc1	NR3A LBD binder 14.1
C[C@@H]1COc2cc(NCCO)ccc2S(=O)(=O)N1	none (no result: AHR activator, NR3A LBD binder)
Cc1c(NS(=O)(=O)c2ccc3c(c2)Cc2ccccc2-3)c(=O)n(-c2ccccc2)n1C	none
COc1ccc(N/C=C/C(=O)c2cc(OC)c(OC)c(OC)c2)cc1	NR3A LBD binder 30
Cc1ccc2[nH]c(CNC(=O)c3ccc(F)cc3)cc2c1	AHR activator 65.5
O=C(NCc1cccnc1)c1ccc(COc2cccc3ccccc23)o1	AHR activator 78
CC(=NN1CCN(c2ccccn2)CC1)c1ccccc1O	none (no result: AHR activator, NR3A LBD binder)
COc1cc(OC)cc(-c2c(-c3cccs3)c3cc(-c4ccn[nH]4)ccc3n2C)c1	AHR activator 64
O=C(OCc1cc(=O)n2ccsc2n1)c1ccccc1O	none
